The record followed here is PubChem BioAssay.

Unmarked numbers belong to inactive results. No rule for the calls is given here.

Chain of Pantothenate synthetase (Mycobacterium tuberculosis (strain ATCC 25618 / H37Rv)) (P9WIL5 whole entry, looked up): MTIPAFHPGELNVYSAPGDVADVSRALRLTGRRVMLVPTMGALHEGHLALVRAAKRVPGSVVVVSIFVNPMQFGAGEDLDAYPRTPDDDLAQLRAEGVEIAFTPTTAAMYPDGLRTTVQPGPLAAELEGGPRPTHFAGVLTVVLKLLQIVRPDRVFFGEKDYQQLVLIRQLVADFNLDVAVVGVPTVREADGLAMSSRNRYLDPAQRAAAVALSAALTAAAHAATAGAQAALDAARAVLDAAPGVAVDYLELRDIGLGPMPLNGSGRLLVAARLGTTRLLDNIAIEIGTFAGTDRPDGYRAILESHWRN

This test has as its target Pantothenate synthetase (Mycobacterium tuberculosis (strain ATCC 25618 / H37Rv)) (UniProt P9WIL5). Kind of test: Recombinant Mtb pantothenate synthetase (PanC) inhibitors, coupled enzyme, confirmatory (AID 375).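 Also: 0% = full reaction with vehicle and 100% = no enzyme background.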 Particulars: coupled enzyme assay; at 10 µM, stronger effect = higher value.
In general, inhibition refers to the percentage by which the read-out fell short of the control. `CC1(C)CC(=O)c2cc(OCC(=O)N3CCN(c4ccccc4F)CC3)ccc2O1`: the inhibition was 6%.

For the molecule `CC(C)(C)c1cc(NS(=O)(=O)c2ccc3c(c2)OCCO3)on1`, the inhibition is 0%.

For the molecule `O=S(=O)(c1ccccc1)c1nc(-c2cccs2)oc1NCC1CCCO1` (stereo not given), the inhibition was 3%.

For `O=S1(=O)CC(N2CCCCC2)C(N2CCCCC2)C1` (stereo not given), the inhibition is 6%.

As to `CN(C)S(=O)(=O)c1ccc(C(=O)Nc2ccccc2C(=O)O)cc1`, the inhibition was 8%.

In the case of `O=C(OCC#CCSc1nnc(-c2ccncc2)o1)c1cccs1`, the inhibition is 0%.

On to `CN(CC(=O)Nc1ccncc1)S(=O)(=O)c1ccccc1`, for which the inhibition is 10%.

With `CCCn1c(=NC(C)=O)c(C#N)cc2c(=O)n3cccc(C)c3nc21`, the inhibition is 0%.

In the case of `COc1cccc(NC(=O)NC2(C(F)(F)F)Oc3ccccc3O2)c1`, the inhibition was 0%.

On to `O=C(Cn1cc2c(n1)CCCC2)NCCc1ccccc1`, for which the inhibition was 0%.

Consider `CCC(=O)N1CCc2cc(Br)cc(S(=O)(=O)CCC(=O)NCC3CCCO3)c21` (stereo not given), for which the inhibition is 0%.

In the case of `COC(=O)c1nn(-c2ccc(-c3ccccc3)cc2)cc1O`, the inhibition is 0%.

On to `CCOCCCn1c(=NC(C)=O)c(C(=O)OCC)cc2c(=O)n3ccccc3nc21`, for which the inhibition is 0%.

Take `CCCC(=O)Nc1cc(-c2nnc(OC)c3ccccc23)ccc1N1CCOCC1`: the inhibition was 0%.

Regarding `CCC1C(=O)N=C(SCC(=O)Nc2cccc3ccccc23)NC1=O` (stereo not given), the inhibition is 0%.

Take `Cc1cc(C)c(OCC(=O)Nc2ccc3c(c2)OCO3)cc1C`: the inhibition was 2%.

Consider `Cc1cccc(C2c3c(n(C)c(=O)n(C)c3=O)N=C3c4ccccc4C(=O)C32)c1` (stereo not given), for which the inhibition was 7%.

For the molecule `Cc1cccc(C)c1-n1nnnc1SCSc1nnnn1-c1c(C)cccc1C`, the inhibition is 1%.

In the case of `Cn1c2ccccc2c2ncn(CCCN3CCOCC3)c(=O)c21`, the inhibition is 0%.

In the case of `Cc1ccc(S(=O)(=O)N2CCN(c3nc(C)nc4sc(C)c(C)c34)CC2)cc1`, the inhibition is 2%.

Turning to `CCCC1CC(C)(C(=O)Cn2[nH]c(=O)ccc2=O)OC1=O` (stereo not given), the inhibition was 10%.

Take `Cn1c(=O)c2c(nc(Br)n2CCSc2ncccn2)n(C)c1=O`: the inhibition is 9%.

With `CNC(=O)CSc1nc2c(c(=O)n(C)c(=O)n2C)n1Cc1ccc(C)cc1`, the inhibition was 0%.

As for `COCCNC(=O)CN(C)S(=O)(=O)c1ccc2c(c1)OCCO2`, the inhibition is 7%.

As to `CCOC(=O)c1sc(NS(=O)(=O)c2ccc(NC(C)=O)cc2)nc1C`, the inhibition was 0%.

Turning to `CCN(CC)CCn1c2ccccc2c2nc(C)sc21`, the inhibition was 1%.

For `CCOc1ccc(OCc2ccc(C(=O)Nc3cccc(C)n3)o2)cc1`, the inhibition was 7%.

On to `CCOC(=O)c1cccc(NC(=O)CSc2nc3ccccc3c(=O)n2CC)c1`, for which the inhibition was 0%.

Regarding `c1ccc(-c2noc(-c3cccnc3)n2)nc1`, the inhibition is 0%.

`CCN1C(=O)N(CC)C2C1N(C(C)=O)C(=O)N2C(C)=O` (stereo not given): the inhibition was 0%.

`Cc1noc(NS(=O)(=O)c2ccc(N)cc2)c1C`: the inhibition is 0%.

As to `Cc1cc(-n2c(C)cc(C(=O)CSc3nnnn3-c3ccc(Cl)cc3)c2C)no1`, the inhibition is 7%.

As for `COc1ccc(OC)c(NC(=O)CSc2nnc(Cc3cccn3C)n2-c2ccc(F)cc2)c1`, the inhibition is 0%.

Take `COc1ccc(N(CC(=O)NCCSC(C)(C)C)S(C)(=O)=O)c(OC)c1`: the inhibition was 2%.

Take `COc1ccc(OC)c(C2/C(=C(\O)c3ccc4c(c3)OCCO4)C(=O)C(=O)N2CCCN(C)C)c1` (stereo not given): the inhibition was 0%.

On to `COC(=O)CCCCC(=O)C1C(=O)CC(C)(C)C(C(=O)OC)C1=O` (stereo not given), for which the inhibition is 0%.

`Cc1cc(S(=O)(=O)n2cnc3ccccc32)c(C)cc1Cl`: the inhibition was 0%.

In the case of `CC(C)N(C(=O)COC(=O)c1ccc(O)cc1)C(C)C`, the inhibition was 1%.

As for `Cc1sc(NC(=O)CSc2nnc(COc3ccccc3)n2C)c(C#N)c1C`, the inhibition is 6%.

On to `O=C(Nc1ccc2[nH]c3c(c2c1)CCCC3)c1ccco1`, for which the inhibition was 0%.
